About 8,800 targets were measured; listed, in parts, are those with a hit and a random draw of the rest. About 0.5% of all pairs of compound and target were hits. Values without a mark were called inactive.
How the values were obtained:
Assay in all cases: log2 fold change, soluble protein after heating vs DMSO (PISA); higher = thermal stabilisation; K562 lysate, 10 uM; active = over 0.2 and 3.5 SD of the protein, either way, in both replicates (recomputed)
ibrutinib = compound: C=CC(=O)N1CCC[C@@H](n2nc(-c3ccc(Oc4ccccc4)cc3)c3c(N)ncnc32)C1 [ibrutinib]
In short: (§1)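 Following dounce homogenisation of K562 pellets in PBS pH 7.4 with 1 mM MgCl2, crude extract at 1 mg/mL protein was incubated for 30 min with 10 μM compound. Aliquots were then heated for 3 min over 48°C-58°C and pooled, NP-40 was added to 0.5% at 4°C, and soluble protein was recovered as the supernatant at 21,000xg for 90 min. Channel-sum-equalised TMTpro 16plex LC-MS/MS quantified this protein. Each value, from duplicates, is a log-two fold change in thermal stability relative to solvent controls.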

[1] = compound: CC(=O)c1cnc2ccc(-c3cc(Cl)c(O)c(Cl)c3)nc2c1N[C@H]1CC[C@H](CN(C)C)CC1
In short: as §1

ralimetinib = compound: CC(C)(C)Cn1c(N)nc2ccc(-c3[nH]c(C(C)(C)C)nc3-c3ccc(F)cc3)nc21 [ralimetinib]
In short: as §1

[2] = compound: CC(C)(O)CC(=O)NCCn1ccc2ncnc(Nc3ccc(Oc4cccc(C(F)(F)F)c4)c(Cl)c3)c21
In short: as §1

[3] = compound: CC(C)C1=C2N=C(C=C(N2N=C1)NCC3=CC=CC=C3)NCCCCCCN
In short: as §1

[4] = compound: CC1=C(C(CC(=O)N1)C2=CC=C(C=C2)C(F)(F)F)C(=O)NC3=C(C=C4C(=C3)C=NN4)F
In short: as §1

[5] = compound: CC1=C(C2=C(C=C1)C(=O)C3=CC=CC=C3N2CCCN)C
In short: as §1

[6] = compound: CC1=C(C=C(C=C1)NC(=O)C2=CC(=CC=C2)C(C)(C)C#N)NC3=CC4=C(C=C3)N=CN(C4=O)C
In short: as §1

[7] = compound: CC1=C(C=C(C=C1)NC(=O)C2=CC(=CC=C2)N(C)C)NC(=O)C3=CC=C(C=C3)O
In short: as §1

[8] = compound: CC1=CC=C(C=C1)SC2=C3C=C(SC3=CN=C2)C(=O)N
In short: as §1

vemurafenib = compound: CCCS(=O)(=O)Nc1ccc(F)c(C(=O)c2c[nH]c3ncc(-c4ccc(Cl)cc4)cc23)c1F [vemurafenib]
In short: as §1

[9] = compound: CCCS(=O)(=O)Nc1ccc(F)c(C(=O)c2c[nH]c3ncc(Cl)cc23)c1F
In short: as §1

barasertib = compound: CCN(CCCOc1ccc2c(Nc3cc(CC(=O)Nc4cccc(F)c4)[nH]n3)ncnc2c1)CCOP(=O)(O)O [barasertib]
In short: as §1

[10] = compound: CC[C@@H]1C(=O)N(C)c2cnc(Nc3ccc(C(=O)NC4CCN(C)CC4)cc3OC)nc2N1C1CCCC1
In short: as §1

volasertib = compound: CC[C@@H]1C(=O)N(C)c2cnc(Nc3ccc(C(=O)N[C@H]4CC[C@H](N5CCN(CC6CC6)CC5)CC4)cc3OC)nc2N1C(C)C [volasertib]
In short: as §1

[11] = compound: CCn1c(C(=O)N(C2CC2)C2CC2)cc2c3c(ncn3C)c(Nc3cc(C)n(C)n3)nc21
In short: as §1

[12] = compound: CCn1cc(-c2ccnc3[nH]c(-c4cccc(CN(C)C)c4)cc23)c(-c2ccc(NC(=O)N(C)C)cc2)n1
In short: as §1

[13] = compound: CN1CCC(CNc2ccc3ncc(-c4cccc(OC(F)(F)F)c4)n3n2)CC1
In short: as §1

saracatinib = compound: CN1CCN(CCOc2cc(OC3CCOCC3)c3c(Nc4c(Cl)ccc5c4OCO5)ncnc3c2)CC1 [saracatinib]
In short: as §1

sotrastaurin = compound: CN1CCN(c2nc(C3=C(c4c[nH]c5ccccc45)C(=O)NC3=O)c3ccccc3n2)CC1 [sotrastaurin]
In short: as §1

Sequence of UniProt Q53H54 (Q53H54 whole entry, looked up): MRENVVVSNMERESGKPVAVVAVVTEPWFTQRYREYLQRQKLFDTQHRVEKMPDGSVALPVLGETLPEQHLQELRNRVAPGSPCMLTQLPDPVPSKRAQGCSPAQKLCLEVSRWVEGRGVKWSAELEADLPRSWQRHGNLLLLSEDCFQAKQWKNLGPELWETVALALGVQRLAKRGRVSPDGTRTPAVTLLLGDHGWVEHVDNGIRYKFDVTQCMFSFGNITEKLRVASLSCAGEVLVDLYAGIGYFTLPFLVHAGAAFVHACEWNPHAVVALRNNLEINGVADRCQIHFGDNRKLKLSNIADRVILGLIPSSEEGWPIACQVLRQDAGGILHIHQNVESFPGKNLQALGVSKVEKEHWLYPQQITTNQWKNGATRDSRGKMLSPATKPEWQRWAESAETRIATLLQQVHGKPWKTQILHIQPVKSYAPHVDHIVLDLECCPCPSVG
Sequence of UniProt Q9ULW0 (Q9ULW0 whole entry, looked up): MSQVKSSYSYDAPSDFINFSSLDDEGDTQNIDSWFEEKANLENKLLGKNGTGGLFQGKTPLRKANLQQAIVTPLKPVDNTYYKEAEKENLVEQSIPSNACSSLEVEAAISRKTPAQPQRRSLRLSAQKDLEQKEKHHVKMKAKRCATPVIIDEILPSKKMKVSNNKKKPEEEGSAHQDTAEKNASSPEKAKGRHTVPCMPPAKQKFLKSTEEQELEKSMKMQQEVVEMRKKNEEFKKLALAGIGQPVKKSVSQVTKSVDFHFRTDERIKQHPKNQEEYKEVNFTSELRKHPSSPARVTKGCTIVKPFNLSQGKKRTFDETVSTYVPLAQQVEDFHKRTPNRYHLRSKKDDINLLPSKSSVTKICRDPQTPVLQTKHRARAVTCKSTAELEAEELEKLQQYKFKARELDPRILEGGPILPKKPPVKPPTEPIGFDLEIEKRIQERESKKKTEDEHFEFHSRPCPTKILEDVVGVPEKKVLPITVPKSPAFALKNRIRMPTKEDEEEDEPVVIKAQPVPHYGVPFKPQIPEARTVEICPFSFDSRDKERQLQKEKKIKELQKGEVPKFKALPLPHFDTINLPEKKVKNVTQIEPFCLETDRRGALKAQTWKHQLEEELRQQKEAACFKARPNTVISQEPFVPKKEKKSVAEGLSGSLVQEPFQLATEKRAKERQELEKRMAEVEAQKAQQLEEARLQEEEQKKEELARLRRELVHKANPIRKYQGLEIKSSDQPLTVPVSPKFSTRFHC
Sequence of UniProt Q14669 (Q14669 whole entry, looked up): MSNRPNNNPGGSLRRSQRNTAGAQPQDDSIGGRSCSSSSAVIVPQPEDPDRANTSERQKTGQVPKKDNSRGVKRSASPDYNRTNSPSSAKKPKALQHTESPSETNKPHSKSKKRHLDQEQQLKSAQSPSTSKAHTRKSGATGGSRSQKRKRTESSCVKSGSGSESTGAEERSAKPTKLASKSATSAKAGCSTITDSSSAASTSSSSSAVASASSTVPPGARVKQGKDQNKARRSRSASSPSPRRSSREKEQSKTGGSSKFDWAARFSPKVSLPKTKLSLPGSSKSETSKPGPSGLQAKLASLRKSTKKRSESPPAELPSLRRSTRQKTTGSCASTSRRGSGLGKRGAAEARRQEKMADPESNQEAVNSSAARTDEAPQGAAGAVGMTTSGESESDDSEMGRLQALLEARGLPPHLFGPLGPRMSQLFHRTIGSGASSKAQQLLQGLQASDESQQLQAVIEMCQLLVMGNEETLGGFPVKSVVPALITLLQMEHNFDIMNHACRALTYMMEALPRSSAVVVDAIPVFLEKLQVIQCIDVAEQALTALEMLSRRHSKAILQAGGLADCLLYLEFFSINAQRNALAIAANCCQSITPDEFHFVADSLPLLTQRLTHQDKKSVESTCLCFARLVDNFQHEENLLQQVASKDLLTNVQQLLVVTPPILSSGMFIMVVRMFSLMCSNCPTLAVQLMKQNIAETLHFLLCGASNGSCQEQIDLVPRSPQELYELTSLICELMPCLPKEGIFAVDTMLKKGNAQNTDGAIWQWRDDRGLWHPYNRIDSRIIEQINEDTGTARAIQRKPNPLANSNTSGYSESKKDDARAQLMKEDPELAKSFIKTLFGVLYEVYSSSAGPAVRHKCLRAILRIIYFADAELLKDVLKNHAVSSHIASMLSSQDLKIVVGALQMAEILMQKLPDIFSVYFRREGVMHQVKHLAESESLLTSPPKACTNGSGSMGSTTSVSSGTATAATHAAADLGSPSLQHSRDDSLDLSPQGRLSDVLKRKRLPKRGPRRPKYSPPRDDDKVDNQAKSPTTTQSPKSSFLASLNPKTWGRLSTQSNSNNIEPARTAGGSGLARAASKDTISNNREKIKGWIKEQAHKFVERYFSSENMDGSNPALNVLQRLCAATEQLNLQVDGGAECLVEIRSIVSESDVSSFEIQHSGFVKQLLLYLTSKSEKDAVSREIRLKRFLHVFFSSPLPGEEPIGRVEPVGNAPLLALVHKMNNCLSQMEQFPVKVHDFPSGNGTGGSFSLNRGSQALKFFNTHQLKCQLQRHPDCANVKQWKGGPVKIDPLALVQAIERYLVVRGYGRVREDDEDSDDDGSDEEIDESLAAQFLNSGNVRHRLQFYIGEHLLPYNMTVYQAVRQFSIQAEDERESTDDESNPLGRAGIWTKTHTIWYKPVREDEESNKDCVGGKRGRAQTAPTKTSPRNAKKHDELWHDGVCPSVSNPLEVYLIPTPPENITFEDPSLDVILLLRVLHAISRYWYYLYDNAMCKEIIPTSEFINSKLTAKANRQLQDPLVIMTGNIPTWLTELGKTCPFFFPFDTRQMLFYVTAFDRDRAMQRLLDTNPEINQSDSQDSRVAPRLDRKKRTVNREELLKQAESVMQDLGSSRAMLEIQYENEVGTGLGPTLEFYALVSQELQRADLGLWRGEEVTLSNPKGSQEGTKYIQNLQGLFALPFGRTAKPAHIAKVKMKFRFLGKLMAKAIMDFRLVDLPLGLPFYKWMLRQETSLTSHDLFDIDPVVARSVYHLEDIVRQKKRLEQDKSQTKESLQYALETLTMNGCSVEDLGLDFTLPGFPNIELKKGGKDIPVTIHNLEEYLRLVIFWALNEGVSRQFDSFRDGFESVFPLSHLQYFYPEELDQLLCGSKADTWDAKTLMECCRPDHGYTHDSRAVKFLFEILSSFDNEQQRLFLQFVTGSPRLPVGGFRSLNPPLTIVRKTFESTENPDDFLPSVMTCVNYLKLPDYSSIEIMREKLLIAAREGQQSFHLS
Sequence of UniProt Q9H7E2 (Q9H7E2 whole entry, looked up): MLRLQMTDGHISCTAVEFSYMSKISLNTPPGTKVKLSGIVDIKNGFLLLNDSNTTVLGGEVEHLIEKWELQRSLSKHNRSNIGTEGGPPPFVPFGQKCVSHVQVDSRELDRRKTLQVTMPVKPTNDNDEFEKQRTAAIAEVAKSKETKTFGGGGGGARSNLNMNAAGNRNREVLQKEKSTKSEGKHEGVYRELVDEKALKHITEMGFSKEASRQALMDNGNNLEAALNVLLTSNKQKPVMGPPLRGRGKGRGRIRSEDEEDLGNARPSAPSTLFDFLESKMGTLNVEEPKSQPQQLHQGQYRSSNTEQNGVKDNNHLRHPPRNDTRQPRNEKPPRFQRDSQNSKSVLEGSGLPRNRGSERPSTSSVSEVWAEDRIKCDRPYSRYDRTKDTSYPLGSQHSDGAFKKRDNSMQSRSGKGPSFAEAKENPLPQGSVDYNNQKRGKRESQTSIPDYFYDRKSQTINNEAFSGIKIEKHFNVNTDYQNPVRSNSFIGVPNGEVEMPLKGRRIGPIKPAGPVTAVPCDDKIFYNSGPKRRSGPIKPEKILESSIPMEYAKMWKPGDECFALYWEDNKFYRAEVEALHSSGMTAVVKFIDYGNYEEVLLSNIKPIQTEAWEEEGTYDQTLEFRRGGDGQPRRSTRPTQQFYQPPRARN
Sequence of UniProt Q13509 (Q13509 whole entry, looked up): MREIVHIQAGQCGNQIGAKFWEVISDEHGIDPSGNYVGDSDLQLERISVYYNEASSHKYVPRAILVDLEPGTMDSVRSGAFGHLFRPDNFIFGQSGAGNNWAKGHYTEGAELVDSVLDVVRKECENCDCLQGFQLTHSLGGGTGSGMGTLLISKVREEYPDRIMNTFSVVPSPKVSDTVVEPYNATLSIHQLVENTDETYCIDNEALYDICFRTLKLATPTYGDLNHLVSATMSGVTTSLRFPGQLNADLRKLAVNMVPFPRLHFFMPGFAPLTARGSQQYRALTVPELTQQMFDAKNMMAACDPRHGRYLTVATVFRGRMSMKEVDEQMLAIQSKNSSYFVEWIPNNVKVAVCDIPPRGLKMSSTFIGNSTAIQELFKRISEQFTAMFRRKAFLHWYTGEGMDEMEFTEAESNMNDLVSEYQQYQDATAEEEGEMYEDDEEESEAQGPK
Sequence of UniProt Q99081 (Q99081 whole entry, looked up): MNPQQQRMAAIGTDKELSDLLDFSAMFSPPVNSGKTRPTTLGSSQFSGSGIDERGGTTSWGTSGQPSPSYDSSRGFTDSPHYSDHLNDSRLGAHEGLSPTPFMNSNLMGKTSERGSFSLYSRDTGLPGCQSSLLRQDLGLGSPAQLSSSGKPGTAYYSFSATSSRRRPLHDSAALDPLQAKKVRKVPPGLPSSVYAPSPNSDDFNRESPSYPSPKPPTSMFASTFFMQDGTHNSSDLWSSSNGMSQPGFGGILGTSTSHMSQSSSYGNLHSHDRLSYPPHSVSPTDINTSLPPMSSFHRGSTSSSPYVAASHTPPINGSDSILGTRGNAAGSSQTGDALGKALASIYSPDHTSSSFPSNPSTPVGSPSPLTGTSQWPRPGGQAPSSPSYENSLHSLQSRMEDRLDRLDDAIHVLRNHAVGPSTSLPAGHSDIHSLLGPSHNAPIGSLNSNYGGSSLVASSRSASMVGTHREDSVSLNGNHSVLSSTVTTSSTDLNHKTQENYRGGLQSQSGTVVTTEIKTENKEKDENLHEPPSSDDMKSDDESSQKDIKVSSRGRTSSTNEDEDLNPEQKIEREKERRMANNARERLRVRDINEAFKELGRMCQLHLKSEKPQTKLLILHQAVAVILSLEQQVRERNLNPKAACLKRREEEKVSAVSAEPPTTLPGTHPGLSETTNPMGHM

Target | log2 fold change (ibrutinib) | log2 fold change [1] | log2 fold change (ralimetinib) | log2 fold change [2] | log2 fold change [3] | log2 fold change [4] | log2 fold change [5] | log2 fold change [6] | log2 fold change [7] | log2 fold change [8] | log2 fold change (vemurafenib) | log2 fold change [9] | log2 fold change (barasertib) | log2 fold change [10] | log2 fold change (volasertib) | log2 fold change [11] | log2 fold change [12] | log2 fold change [13] | log2 fold change (saracatinib) | log2 fold change (sotrastaurin)
UBE3B (UniProt Q7Z3V4) | 0.041 | 0.019 | 0.02 | -0.074 | -0.112 | 0.068 | 0 | -0.004 | -0.022 | 0.023 | 0.102 | -0.052 | 0.175 | 0.016 | -0.044 | 0.029 | -0.099 | -0.132 | -0.069 | 0.055
UBAP2 (UniProt Q5T6F2) | 0.014 | 0.009 | -0.044 | -0.067 | 0.008 | 0.03 | 0.006 | -0.474 (active) | -0.026 | -0.019 | 0.009 | 0.016 | -0.007 | 0.071 | -0.002 | 0.004 | -0.172 | 0.106 | 0.028 | 0.02
TPX2 (UniProt Q9ULW0) | 0.024 | -0.01 | 0.003 | -0.006 | 0.036 | -0.005 | -0.008 | 0.062 | 0.001 | -0.01 | -0.006 | -0.013 | -0.036 | 0.093 | 0.012 | -0.035 | 0.04 | -0.007 | 0.03 | -0.016
TCF3 (UniProt P15923) | 0.001 | 0.027 | 0.014 | -0.028 | -0.005 | -0.034 | -0.074 | -0.061 | -0.045 | -0.016 | -0.01 | 0.002 | 0.012 | 0.129 | 0.002 | 0.047 | 0.028 | 0.043 | -0.158 | 0.002
TDRD3 isoform 3 (UniProt Q9H7E2) | -0.03 | 0.009 | -0.094 | 0.01 | -0.018 | -0.073 | -0.004 | 0 | -0.102 | 0.026 | 0.012 | -0.01 | -0.043 | 0.041 | -0.054 | 0.137 | 0.164 | -0.078 | -0.094 | 0.014
TRIP12 isoform 2 (UniProt Q14669) | 0 | -0.031 | 0.109 | 0.044 | -0.028 | -0.004 | 0.066 | 0.058 | -0.012 | 0.031 | 0.014 | 0.068 | 0.038 | -0.001 | -0.028 | 0.091 | -0.031 | 0.036 | -0.007 | 0.013
TRMT12 (UniProt Q53H54) | -0.083 | -0.009 | 0.094 | 0.063 | -0.018 | -0.081 | -0.048 | 0.036 | 0.033 | -0.031 | 0.059 | -0.009 | 0.068 | -0.17 | -0.052 | 0.047 | -0.303 | 0.281 | -0.021 | -0.047
UBL4A (UniProt P11441) | 0.056 | 0.055 | 0 | 0.049 | 0.009 | -0.023 | -0.02 | -0.044 | -0.002 | 0.025 | -0.032 | -0.001 | 0.089 | -0.081 | -0.02 | 0.121 | 0.33 (active) | -0.094 | 0.028 | 0
TUBB3 (UniProt Q13509) | 0.003 | 0.009 | 0.022 | -0.019 | 0.025 | 0.013 | 0.005 | -0.007 | 0.015 | 0.019 | -0.004 | 0.018 | -0.042 | -0.019 | -0.046 | 0.027 | -0.002 | 0.012 | 0.015 | 0.027
TMEM263 (UniProt Q8WUH6) | -0.04 | -0.003 | -0.037 | -0.174 | -0.002 | 0.349 | 0.049 | -0.058 | 0.004 | -0.079 | 0.086 | -0.024 | 0.19 | 0.133 | 0.023 | 0.097 | -0.034 | -0.242 | 0.109 | -0.003
TOE1 (UniProt Q96GM8) | 0.011 | -0.001 | 0.007 | 0.003 | 0.008 | -0.061 | -0.023 | -0.02 | 0.014 | 0.011 | 0.052 | 0.018 | -0.053 | -0.051 | -0.031 | -0.042 | -0.022 | -0.005 | -0.029 | 0.007
TCF12 isoform 3 (UniProt Q99081) | 0.059 | -0.029 | -0.022 | -0.054 | 0.002 | -0.008 | 0.064 | -0.008 | 0.011 | 0.109 | 0.008 | -0.068 | -0.037 | 0.034 | -0.094 | 0.017 | -0.04 | 0.079 | 0.043 | -0.054
